Test results reported in PubChem BioAssay (NCATS).
Inconclusive results are not listed. Active and inactive are the calls of the source. Calls follow the shape of the dose curve; as a rule, active = well fitted curve in the direction sought with a large enough effect; inconclusive = small, poorly fitted or top-dose-only effect, or another doubt; inactive = no such curve, though single readings can be large; an effect the other way counts as inactive or inconclusive.

Tests used:
[1] = target: ATP-dependent 6-phosphofructokinase (Trypanosoma brucei brucei) (UniProt O15648); test: qHTS Assay to Find Inhibitors of T. brucei phosphofructokinase: hit validation (AID 492961);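 also: luminescence reports ADP formed as PFK phosphorylates fructose-6-phosphate with ATP; % is scaled to controls: 0 for no effect and ±100 for the full control effect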
In short: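 In this biochemical qHTS validation, titrated compounds were tested against 1.25 nM PFK with 0.1 mM ATP and 0.5 mM F6P. Percent activity came from controls lacking or containing enzyme.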

[2] = target: Ubiquitin carboxyl-terminal hydrolase 1 (Homo sapiens) (UniProt O94782); test: Inhibitors of USP1/UAF1: Pilot qHTS (AID 504865);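 also: rhodamine fluorescence freed from ubiquitin-rhodamine substrate followed over time; top concentration of the series differs between compounds; % is scaled to controls: 0 for no effect and ±100 for the full control effect; nearly all actives have a fitted effect of over 35% in size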
In short: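 In 50mM HEPES pH 7.8 containing 0.5mM EDTA, 1mM TCEP, 0.1 mg/ml BSA and 0.01% Tween-20, 1nM USP1/UAF1 is exposed to compound for 15 min, then Ub-Rho (150nM final) is added and fluorescence is read over time.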

[3] = target: Luciferin 4-monooxygenase (Photinus pyralis) (UniProt P08659); test: Biochemical firefly luciferase enzyme assay for NPC (AID 624030);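 also: purified P. pyralis luciferase at 10 nM with luciferin and ATP substrate; 0% = DMSO and -100% = full luciferase inhibition by PTC124 control; nearly all actives have a fitted effect of over 70% in size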
In short: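 Direct inhibition of firefly luciferase enzyme (10 nM final, 50 mM Tris Acetate) assessed by luminescence within 5 minutes. Percent activity scaled between DMSO and PTC124 positive control, with concentration-effect curves classified by fit quality and response.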

[4] = S16 Schwann cell viability assay (CellTiter-Glo assay) (AID 624031);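 also: cellular ATP luminescence as a viability measure; plate controls were DMSO-treated cells for no effect and cell-free wells for full effect; nearly all actives have a fitted effect of over 70% in size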
In short: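 Native S16 rat Schwann cells in DMEM/10% FBS without phenol red were incubated overnight, then exposed to compounds for 24 h at 37 °C/5% CO2. Viability was read as ATP luminescence (CellTiter-Glo), normalized to no-cell wells and DMSO (0%).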

[5] = S16 Schwann cell PMP22 intronic element firefly luciferase assay (AID 624032);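 also: plate controls were DMSO for no effect and PTC124 positive control mean for full effect; nearly all actives have a fitted effect of over 30% in size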
In short: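 Luciferase reporter of PMP22 intronic-element expression in stably transfected S16 rat Schwann cells, read by ONE-Glo luminescence after 24 h compound exposure at 37 C. Activity scaled between DMSO (0%) and positive-control PTC124; concentration-effect curves quality-classified.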

[6] = qHTS profiling for inhibitors of Plasmodium falciparum proliferation (AID 504749);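 also: 0% = DMSO vehicle and full inhibition = artemisinin control; nearly all actives have a fitted effect of over 60% in size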; details: P. falciparum in erythrocytes, SYBR Green DNA, 72 h, at 28.7 µM (top of the series)
In short: (§1)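 Infected RBCs, 0.3% parasitemia/2.5% Hct final; cpd 72 h, 37 C, 5% CO2; lysis buffer with saponin/triton/SYBR Green I, o/n RT dark; FI 485/535; norm. to artemisinin (0.29 uM) and DMSO.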

3D7 = test: as above; details: P. falciparum in erythrocytes, SYBR Green DNA, 72 h; series mostly up to 28.7 µM
In short: as §1

7G8 = test: as above; details: P. falciparum in erythrocytes, SYBR Green DNA, 72 h; series mostly up to 28.7 µM
In short: as §1

AA1029 = test: as above; details: P. falciparum in erythrocytes, SYBR Green DNA, 72 h; series mostly up to 28.7 µM
In short: as §1

AS120 = test: as above; details: P. falciparum in erythrocytes, SYBR Green DNA, 72 h; series mostly up to 28.7 µM
In short: as §1

ATS189 = test: as above; details: P. falciparum in erythrocytes, SYBR Green DNA, 72 h; series mostly up to 28.7 µM
In short: as §1

ATS95 = test: as above; details: P. falciparum in erythrocytes, SYBR Green DNA, 72 h; series mostly up to 28.7 µM
In short: as §1

C2A = test: as above; details: P. falciparum in erythrocytes, SYBR Green DNA, 72 h; series mostly up to 28.7 µM
In short: as §1

CP185 = test: as above; details: P. falciparum in erythrocytes, SYBR Green DNA, 72 h; series mostly up to 28.7 µM
In short: as §1

CP191 = test: as above; details: P. falciparum in erythrocytes, SYBR Green DNA, 72 h; series mostly up to 28.7 µM
In short: as §1

CP192 = test: as above; details: P. falciparum in erythrocytes, SYBR Green DNA, 72 h; series mostly up to 28.7 µM
In short: as §1

CP194 = test: as above; details: P. falciparum in erythrocytes, SYBR Green DNA, 72 h; series mostly up to 28.7 µM
In short: as §1

CP201 = test: as above; details: P. falciparum in erythrocytes, SYBR Green DNA, 72 h; series mostly up to 28.7 µM
In short: as §1

CP203 = test: as above; details: P. falciparum in erythrocytes, SYBR Green DNA, 72 h; series mostly up to 28.7 µM
In short: as §1

CP211 = test: as above; details: P. falciparum in erythrocytes, SYBR Green DNA, 72 h; series mostly up to 28.7 µM
In short: as §1

CP215 = test: as above; details: P. falciparum in erythrocytes, SYBR Green DNA, 72 h; series mostly up to 28.7 µM
In short: as §1

CP217 = test: as above; details: P. falciparum in erythrocytes, SYBR Green DNA, 72 h; series mostly up to 28.7 µM
In short: as §1

CP237 = test: as above; details: P. falciparum in erythrocytes, SYBR Green DNA, 72 h; series mostly up to 28.7 µM
In short: as §1

CP238 = test: as above; details: P. falciparum in erythrocytes, SYBR Green DNA, 72 h; series mostly up to 28.7 µM
In short: as §1

CP247 = test: as above; details: P. falciparum in erythrocytes, SYBR Green DNA, 72 h; series mostly up to 28.7 µM
In short: as §1

CP250 = test: as above; details: P. falciparum in erythrocytes, SYBR Green DNA, 72 h; series mostly up to 28.7 µM
In short: as §1

CP252 = test: as above; details: P. falciparum in erythrocytes, SYBR Green DNA, 72 h; series mostly up to 28.7 µM
In short: as §1

CP256 = test: as above; details: P. falciparum in erythrocytes, SYBR Green DNA, 72 h; series mostly up to 28.7 µM
In short: as §1

CP260 = test: as above; details: P. falciparum in erythrocytes, SYBR Green DNA, 72 h; series mostly up to 28.7 µM
In short: as §1

CP262 = test: as above; details: P. falciparum in erythrocytes, SYBR Green DNA, 72 h; series mostly up to 28.7 µM
In short: as §1

CP265 = test: as above; details: P. falciparum in erythrocytes, SYBR Green DNA, 72 h; series mostly up to 28.7 µM
In short: as §1

CP266 = test: as above; details: P. falciparum in erythrocytes, SYBR Green DNA, 72 h; series mostly up to 28.7 µM
In short: as §1

Ubiquitin carboxyl-terminal hydrolase 1 (Homo sapiens), sequence (O94782 whole entry, looked up): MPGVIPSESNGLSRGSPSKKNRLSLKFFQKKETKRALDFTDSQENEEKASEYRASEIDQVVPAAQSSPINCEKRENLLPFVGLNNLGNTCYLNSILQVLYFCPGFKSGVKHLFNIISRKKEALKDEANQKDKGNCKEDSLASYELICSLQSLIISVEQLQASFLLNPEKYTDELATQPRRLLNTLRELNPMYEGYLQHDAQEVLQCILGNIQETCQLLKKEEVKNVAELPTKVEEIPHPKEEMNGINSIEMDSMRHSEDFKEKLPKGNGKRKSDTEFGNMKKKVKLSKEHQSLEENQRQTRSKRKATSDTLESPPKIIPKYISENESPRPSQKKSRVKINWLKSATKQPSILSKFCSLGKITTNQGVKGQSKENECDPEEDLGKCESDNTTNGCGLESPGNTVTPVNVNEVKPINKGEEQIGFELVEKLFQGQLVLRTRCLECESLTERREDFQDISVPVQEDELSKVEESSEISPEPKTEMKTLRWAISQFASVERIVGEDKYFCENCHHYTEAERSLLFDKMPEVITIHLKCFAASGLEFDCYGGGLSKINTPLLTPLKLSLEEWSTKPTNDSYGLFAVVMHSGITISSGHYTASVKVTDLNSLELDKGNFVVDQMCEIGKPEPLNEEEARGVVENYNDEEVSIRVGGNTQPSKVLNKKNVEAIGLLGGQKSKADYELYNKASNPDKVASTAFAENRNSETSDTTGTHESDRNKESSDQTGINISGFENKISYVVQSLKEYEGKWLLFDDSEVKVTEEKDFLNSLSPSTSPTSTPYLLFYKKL
ATP-dependent 6-phosphofructokinase (Trypanosoma brucei brucei), sequence (O15648 whole entry, looked up): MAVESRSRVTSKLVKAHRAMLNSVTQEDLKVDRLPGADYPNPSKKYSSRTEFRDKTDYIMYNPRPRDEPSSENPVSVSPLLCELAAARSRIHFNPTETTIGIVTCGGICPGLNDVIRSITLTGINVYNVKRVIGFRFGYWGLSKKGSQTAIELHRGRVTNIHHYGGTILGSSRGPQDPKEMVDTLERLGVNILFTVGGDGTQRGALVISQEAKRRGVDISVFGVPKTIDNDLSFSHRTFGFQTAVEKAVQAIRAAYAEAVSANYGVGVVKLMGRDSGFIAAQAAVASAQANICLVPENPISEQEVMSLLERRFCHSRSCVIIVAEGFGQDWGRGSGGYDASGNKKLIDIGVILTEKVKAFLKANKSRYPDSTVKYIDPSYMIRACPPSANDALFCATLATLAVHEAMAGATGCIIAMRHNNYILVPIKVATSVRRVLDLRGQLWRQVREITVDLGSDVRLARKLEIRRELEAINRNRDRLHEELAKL
Luciferin 4-monooxygenase (Photinus pyralis), sequence (P08659 whole entry, looked up): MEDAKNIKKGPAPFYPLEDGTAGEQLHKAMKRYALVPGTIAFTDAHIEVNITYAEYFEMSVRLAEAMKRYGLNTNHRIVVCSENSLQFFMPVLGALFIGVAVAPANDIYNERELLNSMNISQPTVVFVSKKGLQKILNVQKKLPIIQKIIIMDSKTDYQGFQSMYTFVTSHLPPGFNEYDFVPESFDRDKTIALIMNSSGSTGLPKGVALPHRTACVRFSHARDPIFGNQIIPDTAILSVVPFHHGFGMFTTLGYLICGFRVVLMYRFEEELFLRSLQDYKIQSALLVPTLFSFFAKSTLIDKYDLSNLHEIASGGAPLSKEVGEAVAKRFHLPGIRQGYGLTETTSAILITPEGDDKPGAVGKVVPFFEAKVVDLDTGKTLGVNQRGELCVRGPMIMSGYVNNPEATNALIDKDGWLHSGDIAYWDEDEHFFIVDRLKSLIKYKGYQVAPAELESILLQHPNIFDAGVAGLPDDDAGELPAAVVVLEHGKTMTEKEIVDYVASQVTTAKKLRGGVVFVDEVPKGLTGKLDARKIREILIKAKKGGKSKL

Cc1cn([C@H]2CC(F)[C@@H](CO)O2)c(=O)[nH]c1=O (stereo partly drawn)
inactive: Potency [1] | Potency [2] | Potency [3] | Potency [4] | Potency [5] | activity, negative = inhibition ([6]; parasite line A) 6.21% | activity, negative = inhibition ([6]; parasite line B) 4.03% | Potency (3D7) | Potency (7G8) | Potency (AA1029) | Potency (AS120) | Potency (ATS189) | Potency (ATS95) | Potency (C2A) | Potency (CP185) | Potency (CP191) | Potency (CP192) | Potency (CP194) | Potency (CP201) | Potency (CP203) | Potency (CP211) | Potency (CP215) | Potency (CP217) | Potency (CP237) | Potency (CP238) | Potency (CP247) | Potency (CP250) | Potency (CP252) | Potency (CP256) | Potency (CP260) | Potency (CP262) | Potency (CP265) | Potency (CP266)
